# Measurements as given in PubChem BioAssay.
# Activity calls are given as the source filed them.
# Legend:
# [1] = system: PRMT1 (protein arginine N-methyltransferase 1); experiment: small molecules binding arginine methyltransferase PRMT1 – biochemical, small-molecule microarray, 635 nm fluorescence, primary screen (AID 1088); settings: higher = more signal;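 note: binding of Prmt1 protein to compounds spotted on small-molecule microarray slides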
# [2] = growth effects on S. cerevisiae YJM789 – YJM789 clinical isolate, OD600, 24 h, basal, primary screen (AID 1089); settings: higher = more signal, called active from +8 up or from −8 down;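 note: growth of clinical yeast isolate S. cerevisiae YJM 789 seeded 1000 cells per well; test concentration not given here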
# [3] = S. pombe growth modifiers, basal conditions – strain 972, OD600, 24 h, no modulator, primary screen (AID 1090);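 note: basal condition with compound alone and no growth modifier present; test concentration not given here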; settings: S. pombe 972 growth, higher = more signal, called active from +8 up or from −8 down
# [4] = budding yeast growth modifiers under rapamycin – strain BY4716, OD600, 96 h, primary screen (AID 1091); note: test concentration not given here; settings: S. cerevisiae BY4716 + rapamycin, higher = more signal, called active from +8 up or from −8 down
# [5] = molecular target: Torsin-1A-interacting protein 2 (Homo sapiens) (UniProt Q8NFQ8); experiment: small molecules binding lysate-expressed LULL1 – cell lysate, human LULL1 lysate, 635/667 nm fluorescence, primary screen (AID 1092); settings: small-molecule microarray, hLULL1 lysate binding, 635 nm fluorescence; higher = more signal;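 note: probe is lysate of COS7 cells overexpressing human LULL1; score merges per-feature 667 nm fluorescence with signal-to-noise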
# Torsin-1A-interacting protein 2 (Homo sapiens), sequence (Q8NFQ8 whole entry, looked up): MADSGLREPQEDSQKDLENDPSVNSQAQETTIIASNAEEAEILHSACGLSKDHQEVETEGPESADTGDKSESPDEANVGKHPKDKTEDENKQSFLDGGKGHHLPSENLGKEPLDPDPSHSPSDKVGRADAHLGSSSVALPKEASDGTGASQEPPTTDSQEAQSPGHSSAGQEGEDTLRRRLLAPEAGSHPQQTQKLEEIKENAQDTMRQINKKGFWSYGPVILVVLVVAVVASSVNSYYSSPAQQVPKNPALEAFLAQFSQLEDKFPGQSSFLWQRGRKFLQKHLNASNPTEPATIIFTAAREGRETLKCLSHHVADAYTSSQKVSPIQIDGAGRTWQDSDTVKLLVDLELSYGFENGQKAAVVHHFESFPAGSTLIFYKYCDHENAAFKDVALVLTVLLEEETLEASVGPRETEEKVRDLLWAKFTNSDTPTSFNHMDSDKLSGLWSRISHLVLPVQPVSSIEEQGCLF
# [6] = optical density change of DRC41 E. coli – strain DRC41, OD650, 24 h, E. coli filamentation project, primary screen (AID 1093);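 note: MC1000 strain lacking acrAB efflux and sulA so SOS filamentation is blocked; test concentration not given here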; settings: E. coli DRC41 growth, higher = more signal, called active from +8 up or from −8 down
# [7] = probe aLefty2 binding to arrayed compounds – biochemical, biotinylated probe, 635/667 nm fluorescence, primary screen (AID 1094); settings: small-molecule microarray, higher = more signal;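 note: score merges spot fluorescence near 667 nm with spot signal-to-noise ratio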
# [8] = system: Noggin (protein binding on small-molecule microarray); experiment: small molecules binding Noggin protein – biochemical, 635/667 nm fluorescence, primary screen (AID 1095); settings: 635 nm fluorescence, higher = more signal;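 note: score merges 667 nm feature fluorescence with signal to noise over triplicate slides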
# [9] = molecular target: Neurogenic locus notch homolog protein 3 (Homo sapiens) (UniProt Q9UM47); experiment: small molecules binding NOTCH3 protein – biochemical, 635/667 nm fluorescence, primary screen (AID 1096); settings: small-molecule microarray, 635 nm fluorescence, higher = more signal
# Neurogenic locus notch homolog protein 3 (Homo sapiens), sequence (Q9UM47 whole entry, looked up): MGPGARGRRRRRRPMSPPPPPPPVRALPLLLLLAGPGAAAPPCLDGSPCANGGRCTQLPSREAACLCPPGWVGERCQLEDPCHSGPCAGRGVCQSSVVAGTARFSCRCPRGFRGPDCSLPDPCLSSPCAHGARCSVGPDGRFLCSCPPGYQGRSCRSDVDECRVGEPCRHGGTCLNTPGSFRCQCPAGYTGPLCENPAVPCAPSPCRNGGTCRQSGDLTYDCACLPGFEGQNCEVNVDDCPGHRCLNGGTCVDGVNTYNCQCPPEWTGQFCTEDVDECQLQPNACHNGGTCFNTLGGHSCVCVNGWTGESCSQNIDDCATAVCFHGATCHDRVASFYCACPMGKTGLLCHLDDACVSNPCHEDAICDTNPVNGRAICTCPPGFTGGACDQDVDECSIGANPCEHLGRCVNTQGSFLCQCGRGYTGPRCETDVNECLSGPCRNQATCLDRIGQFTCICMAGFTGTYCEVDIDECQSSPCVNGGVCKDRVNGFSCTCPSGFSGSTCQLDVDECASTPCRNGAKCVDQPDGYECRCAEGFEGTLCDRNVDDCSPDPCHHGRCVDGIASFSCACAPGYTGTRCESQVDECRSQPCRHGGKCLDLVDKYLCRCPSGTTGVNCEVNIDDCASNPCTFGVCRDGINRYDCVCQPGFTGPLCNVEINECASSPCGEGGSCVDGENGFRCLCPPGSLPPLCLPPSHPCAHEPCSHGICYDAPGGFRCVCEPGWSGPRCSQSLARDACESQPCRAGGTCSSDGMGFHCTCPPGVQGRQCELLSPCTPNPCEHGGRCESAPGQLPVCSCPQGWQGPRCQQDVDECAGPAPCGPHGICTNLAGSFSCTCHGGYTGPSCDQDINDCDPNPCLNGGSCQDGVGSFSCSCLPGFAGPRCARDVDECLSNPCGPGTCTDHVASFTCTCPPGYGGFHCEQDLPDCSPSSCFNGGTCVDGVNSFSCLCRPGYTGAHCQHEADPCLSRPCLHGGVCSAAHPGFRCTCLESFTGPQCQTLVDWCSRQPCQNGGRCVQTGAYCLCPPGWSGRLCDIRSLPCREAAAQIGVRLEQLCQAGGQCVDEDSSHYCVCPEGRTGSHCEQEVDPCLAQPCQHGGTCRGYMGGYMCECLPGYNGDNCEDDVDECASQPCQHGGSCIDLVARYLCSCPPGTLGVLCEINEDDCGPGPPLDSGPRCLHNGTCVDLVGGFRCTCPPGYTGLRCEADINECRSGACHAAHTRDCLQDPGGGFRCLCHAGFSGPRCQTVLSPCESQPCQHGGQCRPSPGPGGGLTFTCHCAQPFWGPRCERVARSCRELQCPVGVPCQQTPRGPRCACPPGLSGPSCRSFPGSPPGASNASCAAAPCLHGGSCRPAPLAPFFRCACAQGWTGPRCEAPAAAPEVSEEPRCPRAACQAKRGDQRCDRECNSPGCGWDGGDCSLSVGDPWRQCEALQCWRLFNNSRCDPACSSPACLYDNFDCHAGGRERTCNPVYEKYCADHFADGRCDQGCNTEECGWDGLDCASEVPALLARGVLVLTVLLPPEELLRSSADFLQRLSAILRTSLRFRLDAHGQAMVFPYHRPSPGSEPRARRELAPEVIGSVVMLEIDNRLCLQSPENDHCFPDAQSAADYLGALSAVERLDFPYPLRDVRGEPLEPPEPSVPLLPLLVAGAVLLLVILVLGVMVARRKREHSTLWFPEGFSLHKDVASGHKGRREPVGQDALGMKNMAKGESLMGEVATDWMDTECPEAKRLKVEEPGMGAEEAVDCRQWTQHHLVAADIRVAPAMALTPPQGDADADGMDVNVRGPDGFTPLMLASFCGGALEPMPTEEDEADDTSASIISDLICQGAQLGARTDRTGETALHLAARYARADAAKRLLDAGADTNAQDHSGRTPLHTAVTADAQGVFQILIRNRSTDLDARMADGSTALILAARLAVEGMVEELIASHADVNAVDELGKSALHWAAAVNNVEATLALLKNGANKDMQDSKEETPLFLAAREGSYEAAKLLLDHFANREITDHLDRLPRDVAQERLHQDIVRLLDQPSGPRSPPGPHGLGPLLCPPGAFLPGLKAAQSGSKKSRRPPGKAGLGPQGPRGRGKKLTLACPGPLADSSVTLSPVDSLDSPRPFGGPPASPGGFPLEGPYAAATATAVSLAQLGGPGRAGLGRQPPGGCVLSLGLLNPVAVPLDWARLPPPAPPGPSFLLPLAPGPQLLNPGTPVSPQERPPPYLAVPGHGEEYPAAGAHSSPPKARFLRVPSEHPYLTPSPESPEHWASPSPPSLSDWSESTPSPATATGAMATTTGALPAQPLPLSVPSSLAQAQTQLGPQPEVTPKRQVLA
# [10] = probe aEGFR binding to arrayed compounds – biochemical, biotinylated probe, 635/667 nm fluorescence, primary screen (AID 1097); settings: small-molecule microarray, higher = more signal;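 note: probe is a biotinylated anti-EGFR antibody binding compounds printed on slides; score combines fluorescence near 667 nm and signal to noise of each spot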
SMILES,composite z-score [1],z-score [2],z-score [3],z-score [4],composite z-score [5],z-score [6],composite z-score [7],composite z-score [8],composite z-score [9],composite z-score [10]
COC(=O)[C@@]1(Cc2ccc(OC)cc2)[C@H]2c3cc(C(=O)N4CCCC4)n(Cc4ccc(OC(F)(F)F)cc4)c3C[C@H]2CN1C(=O)c1ccccc1,-1.02,0.59 (inactive),1.74 (inactive),3.21 (inactive),0.0202,-0.376 (inactive),0.412,-0.442,0.75,0.343
CO[C@H]1O[C@H](CO)[C@@H](OC(=O)CCc2ccccc2)[C@H](OC(=O)c2cc3ccccc3[nH]2)[C@H]1OC(=O)c1cc2ccccc2[nH]1,1.38,-0.583 (inactive),-0.0932 (inactive),20 (active),2.74,1.5 (inactive),-0.0468,0.565,1.07,-0.0662
CN1C(=O)C2C=CC(C(O)c3ccc(I)cc3)N(Nc3ccccc3)C2C1=O (stereo not given),1.27,-0.228 (inactive),-0.504 (inactive),0.768 (inactive),2.99,-1.78 (inactive),0.107,-0.111,1.09,0.0778
CCOC(=O)C[C@H]1[C@H](OC(=O)c2ccccc2-c2ccccc2)[C@@H](NC(=O)c2ccccc2)c2cc(OCCCO)ccc2N1C(=O)c1ccccc1,0.0302,-0.0764 (inactive),0.587 (inactive),1.58 (inactive),1.22,-1.11 (inactive),-0.214,0.169,0.243,-0.0726
CC(C)CCC[C@@H](C)[C@H]1CC[C@@]2(C)C3=C(CC[C@]12C)[C@@]1(C)CC[C@H](OC(=O)c2ccccc2)C(C)(C)C1CC3 (stereo not given in full),-0.0528,-1.9 (inactive),-0.547 (inactive),-0.568 (inactive),-0.11,1.59 (inactive),-0.193,0.559,0.316,-0.0828
COc1ccc(NC(=O)O[C@H]2[C@@H]3OC(=O)[C@H](Cc4cccc(Br)c4)C/C=C/C[C@@H](Cc4cccc(Br)c4)C(=O)O[C@H]3[C@@H](OC)O[C@@H]2CO)cc1,1.06,0.337 (inactive),0.505 (inactive),-0.127 (inactive),1.36,0.904 (inactive),0.123,0.331,0.656,-0.067
CC(=O)n1cc(C(O)C2C=CC3C(=O)N(c4ccccc4)C(=O)C3N2Nc2ccc(C(C)C)cc2)c2ccccc21 (stereo not given),1.22,-0.314 (inactive),0.713 (inactive),0.0496 (inactive),3.27,-0.811 (inactive),0.353,-0.706,1.04,0.0786
C=C[C@@H](C)[C@H](O)c1ccc(OCCO)cc1,-0.365,0.217 (inactive),-0.297 (inactive),-0.0577 (inactive),1.14,-0.0261 (inactive),-0.225,-1.34,-0.743,-0.37
COCC(=C=CC[C@@H](O)c1ccc(OCCO)cc1)CCO,0.271,0.177 (inactive),0.0708 (inactive),-0.18 (inactive),1.73,0.802 (inactive),-0.132,0.913,0.622,-0.125
CC(C)CNC(=O)[C@@]1(c2ccc([N+](=O)[O-])cc2)CC(=O)N(C2CCCCC2)[C@@H]1c1ccc(CO)cc1,0.566,-0.563 (inactive),-0.514 (inactive),-0.548 (inactive),2.54,0.861 (inactive),0.136,-0.318,-0.0858,-0.0989
C=CCC(OC(C)=O)[C@@H]1[C@@H](N(Cc2ccc(-c3cccc(C(F)(F)F)c3)o2)C(=O)Cc2ccc(OC)cc2)c2cc(OCCCO)ccc2N1C(=O)Cc1ccc2ccccc2c1 (stereo not given in full),0.466,0.807 (inactive),0.243 (inactive),-0.386 (inactive),0.958,-0.406 (inactive),-0.0654,-0.621,-0.246,-0.217
[N-]=[N+]=NCc1ccccc1[C@H]1OC(c2ccc(OCCCO)cc2)=N[C@@]1(Cc1ccccc1)C(=O)NCCN1CCOCC1,1.53,-1.07 (inactive),-0.864 (inactive),-0.31 (inactive),3.34,1.12 (inactive),0.443,0.52,1.09,-0.0329
C=CCNC(=O)[C@@H]1[C@H]2C(=O)O[C@H](c3ccccc3)[C@H](c3ccccc3)N2[C@H](c2ccc(O)cc2)[C@@]12C(=O)Nc1ccc(C#CCC(C(=O)OC)C(=O)OC)cc12,1.55,1.66 (inactive),0.918 (inactive),1.12 (inactive),2.32,-0.311 (inactive),0.0539,0.482,0.387,-0.187
COc1ccc(C(=O)Nc2cccc(CN3C(=O)[C@]4(O[C@H](CCn5cc([C@H](O)c6ccccc6)nn5)[C@@H]([Si](C)(C)c5ccc(OC)cc5)[C@@H]4C)c4ccccc43)c2)cc1,0.682,-0.228 (inactive),-1.99 (inactive),0.678 (inactive),1.38,1.48 (inactive),-0.0674,0.383,0.889,-0.128
CC(C)C[C@@H]1NC(=O)[C@@H]2C[C@H](C(=O)NCCCCCC[N+](C)(C)C)[C@H](c3cccc(OCCO)c3)N2C1=O,1.58,-0.632 (inactive),0.806 (inactive),0.24 (inactive),3.23,-0.209 (inactive),-0.135,-0.143,0.766,-0.0572
CCOC(=O)C=Cc1ccccc1O,0.697,-23.9 (active),-9.67 (active),-1.89 (inactive),1.44,0.354 (inactive),-0.0432,-0.0491,0.947,0.0594
C=C(/C(=C/C[C@@H](OC(C)=O)c1ccc(OCCO)cc1)c1cc(C(=O)OC)ccc1OC)C(C)C,0.629,-0.265 (inactive),0.272 (inactive),-1.5 (inactive),1.21,-0.268 (inactive),-0.152,0.902,0.843,-0.176
CCOC(=O)C[C@H]1[C@H](OC(=O)c2ccc(C(=O)c3ccccc3)cc2)[C@@H](NC(=O)CC(C)C)c2cc(OCCCO)ccc2N1C(=O)Cc1ccc(OC)cc1,0.451,0.247 (inactive),0.22 (inactive),0.265 (inactive),0.663,-0.113 (inactive),0.0351,-0.114,0.477,-0.0585
C=C[C@@H](OC)[C@H](OC(=O)Nc1ccc(OC)cc1)c1ccc(OC)c(O)c1,-0.391,0.239 (inactive),-0.375 (inactive),-0.901 (inactive),1.04,0.234 (inactive),-0.124,-0.527,-0.449,-0.25
COc1cc(NN2C(C(O)C3CCCCC3)C=CC3C(=O)N(c4ccccc4)C(=O)C32)cc(OC)c1OC (stereo not given),0.955,0.93 (inactive),1.06 (inactive),0.408 (inactive),3.25,-1.24 (inactive),0.167,-0.273,1.07,-0.0068
C=C(/C(=C/C[C@H](OC(=O)c1ccncc1)c1cccc(OCCO)c1)c1cnc2ccccc2c1)C(C)C,1.54,-25.3 (active),-20.3 (active),-4.3 (inactive),1.21,-0.315 (inactive),-0.115,1.85,1.07,-0.0578
CCOC(=O)C1=C[C@@H](C(C)(C)C)N(S(=O)(=O)c2ccc(C)cc2)[C@H]1c1ccc(C)cc1,1.54,-0.582 (inactive),0.0598 (inactive),0.632 (inactive),3.25,-1.38 (inactive),0.273,0.552,1.02,0.157
Cc1ccc(F)cc1S(=O)(=O)N[C@@H]1CCN(Cc2cccc3[nH]ccc23)C1,0.317,0.84 (inactive),-1.02 (inactive),-0.639 (inactive),-0.466,-0.833 (inactive),-0.0728,0.586,0.56,0.137
COC(=O)[C@@]1(Cc2ccc(OC)cc2)[C@H]2c3cc(C(=O)N4CCCC4)n(Cc4cc(C)n(C)n4)c3C[C@H]2CN1C(=O)c1ccccc1,0.481,-0.102 (inactive),1.31 (inactive),0.202 (inactive),3.85,-0.265 (inactive),0.724,-0.513,1.04,0.701
CCOC(=O)C[C@H]1[C@H](OC(=O)c2ccc(-c3ccccc3)cc2)[C@@H](NC(=O)Cc2ccc(OC)cc2)c2cc(OCCCO)ccc2N1C(=O)Cc1ccc(OC)cc1,0.287,1.09 (inactive),-0.231 (inactive),1.63 (inactive),1.55,1.3 (inactive),-0.0769,-0.542,-0.0636,-0.094
CCCCCCCCCCC(O)C1C=CC2C(=O)N(c3ccccc3)C(=O)C2N1Nc1ccccc1F (stereo not given),0.545,0.536 (inactive),0.849 (inactive),1.62 (inactive),1.59,-1.47 (inactive),-0.0713,-1.47,-0.277,-0.0576
CCOC(=O)C1=C[C@@H](C(C)(C)C)N(S(=O)(=O)c2ccc(C)cc2)[C@H]1c1ccccc1,1.22,0.826 (inactive),1.27 (inactive),1.41 (inactive),0.928,-0.0247 (inactive),0.0194,0.576,1.07,0.124
O=C1OCC=C[C@H]2OC34C=CCN(c5ccc6ccccc6c5)C(=O)[C@H]3N(CCCCCO)C(=O)[C@@H]4[C@@H]12 (stereo not given in full),-0.6,-0.594 (inactive),-0.955 (inactive),-0.515 (inactive),3.68,0.198 (inactive),0.306,-1.65,-1.04,-0.177
CCCCC(=C=CC[C@H](O)c1ccc(OCCO)cc1)C[C@H](O)c1cc(Cl)cc(Cl)c1O,1.18,0.294 (inactive),-3.5 (inactive),-0.15 (inactive),1.54,0.0374 (inactive),-0.192,0.563,0.62,-0.183
